PubChem BioAssay (EPA / NIEHS)
Values joined by “and” are separate entries in the source; they are usually repeats but may differ in a detail not shown here. Equal entries are not always repeated. A structure can be active in one record and inactive in another. Active and inactive are the calls of the source. Rule for the calls: active = hit-call score of the fitted dose curve at least 0.9, where 1 is the maximum; inactive = score below 0.9.

Assays:
Settings in all cases: mRNA level, 48 h; actives raise or lower the signal
[1] = read-out: Glutamate-cysteine ligase catalytic (GCLC), GCLC (gene 2729); assay: LTEA_HepaRG_GCLC: Life Technologies and Expression Analysis (LTEA) Assay for Glutamate-cysteine ligase catalytic (GCLC) using HepaRG (AID 2283498)
Method in brief: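 Oxidative-stress marker GCLC is measured as mRNA change in human HepaRG liver cells after 48 h chemical treatment in 0.5% DMSO, eight concentrations from 100 uM. Activity is fitted bidirectionally against vehicle.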

[2] = read-out: growth arrest and DNA damage 45 (GADD45G), GADD45G (gene 10912); assay: LTEA_HepaRG_GADD45G: Life Technologies and Expression Analysis (LTEA) Assay for growth arrest and DNA damage 45 (GADD45G) using HepaRG (AID 2283499)
Method in brief: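 Gain or loss of GADD45G mRNA, quantified by TaqMan qRT-PCR against three housekeeping genes, is fitted in both directions relative to 0.5% DMSO. Human HepaRG cultures receive test chemical for 48 h at up to 100 uM.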

[3] = read-out: Glutamate-cysteine ligase regulatory (GCLM), GCLM (gene 2730); assay: LTEA_HepaRG_GCLM: Life Technologies and Expression Analysis (LTEA) Assay for Glutamate-cysteine ligase regulatory (GCLM) using HepaRG (AID 2283500)
Method in brief: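 HepaRG, 48 h dosing, 100 uM top, half-log x8, 0.5% DMSO vehicle. Readout: GCLM mRNA by TaqMan qRT-PCR, housekeeping-normalized (ACTB/GAPDH/POLR2A). Curves fit bidirectionally vs DMSO baseline.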

[4] = read-out: Glutathione S-transferase M3 (GSTM3), GSTM3 (gene 2947); assay: LTEA_HepaRG_GSTM3: Life Technologies and Expression Analysis (LTEA) Assay for Glutathione S-transferase M3 (GSTM3) using HepaRG (AID 2283501)
Method in brief: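 HepaRG, plated 48 h, then serum-free induction medium; test chemical 48 h, duplicate; 100 uM top, half-log x8, 0.5% DMSO. Read-out: GSTM3 mRNA (TaqMan qRT-PCR, Fluidigm array). Bidirectional fit vs DMSO.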

[5] = read-out: Heat shock 70 kDa protein 1 (HSPA1A), gene 3303; assay: LTEA_HepaRG_HSPA1A: Life Technologies and Expression Analysis (LTEA) Assay for Heat shock 70 kDa protein 1 (HSPA1A) using HepaRG (AID 2283502)
Method in brief: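 HepaRG, 48 h exposure, 8-pt half-log CRC from 100 uM in 0.5% DMSO, duplicates. Readout: TaqMan qRT-PCR of HSPA1A mRNA, housekeeping-normalized (ACTB/GAPDH/POLR2A). Bidirectional fit vs 0.5% DMSO baseline.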

[6] = read-out: Hypoxia-inducible factor 1-alpha (Homo sapiens) (UniProt Q16665); assay: LTEA_HepaRG_HIF1A: Life Technologies and Expression Analysis (LTEA) Assay for Hypoxia-inducible factor 1 (HIF1A) Trancription factor using HepaRG (AID 2283503)
Method in brief: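 Gain- or loss-of-signal HIF1A mRNA changes are fitted against a DMSO baseline. HepaRG cultures receive eight concentrations, highest 100 uM, for 48 h in serum-free induction medium with 0.5% DMSO.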

[7] = read-out: 3-Hydroxy-3-Methylglutaryl-CoA Synthase 2 (HMGCS2), HMGCS2 (gene 3158); assay: LTEA_HepaRG_HMGCS2: Life Technologies and Expression Analysis (LTEA) Assay for 3-Hydroxy-3-Methylglutaryl-CoA Synthase 2 (HMGCS2) using HepaRG (AID 2283504)
Method in brief: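 HepaRG, plated 48 h then switched to serum-free induction media; cmpd 8-pt, max 100 uM, 1/2-log, 0.5% DMSO, n=2, 48 h. HMGCS2 mRNA by Fluidigm TaqMan qRT-PCR, ACTB/GAPDH/POLR2A norm; bidirectional fit vs DMSO.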

HGF (gene 3082) = assay: LTEA_HepaRG_HGF: Life Technologies and Expression Analysis (LTEA) Assay for Hepatocyte Growth Facto (HGF) using HepaRG (AID 2283505)
Method in brief: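 Read-out is HGF transcript level by qRT-PCR, normalized to three housekeeping genes, fitted bidirectionally against 0.5% DMSO vehicle. Human HepaRG cells received test chemicals for 48 h at up to 100 uM.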

[8] = read-out: Insulin Like Growth Factor 1 (IGF1), IGF1 (gene 3479); assay: LTEA_HepaRG_IGF1: Life Technologies and Expression Analysis (LTEA) Assay for Insulin Like Growth Factor 1 (IGF1) using HepaRG (AID 2283506)
Method in brief: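 qRT-PCR readout of IGF1 mRNA, normalized to three housekeeping genes, after 48 h chemical exposure of HepaRG cells. Concentrations: 8-point half-log series, top 100 uM, 0.5% DMSO vehicle. Gain or loss fitted against DMSO baseline.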

[9] = read-out: Intercellular Adhesion Molecule 1 (ICAM1), ICAM1 (gene 3383); assay: LTEA_HepaRG_ICAM1: Life Technologies and Expression Analysis (LTEA) Assay for Intercellular Adhesion Molecule 1 (ICAM1) using HepaRG (AID 2283507)
Method in brief: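 Readout is qRT-PCR mRNA level, normalized to three housekeeping genes and fitted bidirectionally against 0.5% DMSO vehicle. Human HepaRG cultures received compound for 48 h, top concentration 100 uM with half-log dilutions.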

[10] = read-out: Interleukin 6 (IL6), IL6 (gene 3569); assay: LTEA_HepaRG_IL6: Life Technologies and Expression Analysis (LTEA) Assay for Interleukin 6 (IL6) using HepaRG (AID 2283509)
Method in brief: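 Changes in IL6 mRNA, up or down relative to 0.5% DMSO controls, were derived from concentration-response curves in human HepaRG cells treated for 48 h at up to 100 uM, with ACTB, GAPDH and POLR2A as normalizers.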

[11] = read-out: Interleukin 6 Receptor (IL6R), IL6R (gene 3570); assay: LTEA_HepaRG_IL6R: Life Technologies and Expression Analysis (LTEA) Assay for Interleukin 6 Receptor (IL6R) using HepaRG (AID 2283510);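 for AC50: differentiated human HepaRG liver cells in serum-free induction medium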
Method in brief: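 HepaRG, 48 h exposure, 8-pt half-log series, top 100 uM, 0.5% DMSO vehicle, duplicates. Read-out: TaqMan qRT-PCR of IL6R transcript, housekeeping-gene normalized. Gain or loss fitted relative to DMSO baseline.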

[12] = read-out: Potassium channel subfamily K member 1 (KCNK1), KCNK1 (gene 3775); assay: LTEA_HepaRG_KCNK1: Life Technologies and Expression Analysis (LTEA) Assay for Potassium channel subfamily K member 1 (KCNK1) using HepaRG (AID 2283511)
Method in brief: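 Human HepaRG cultures receive test chemicals for 48 h in 0.5% DMSO, top concentration 100 uM with half-log dilutions. Induction or suppression of KCNK1 mRNA relative to DMSO is derived by bidirectional fitting of qRT-PCR data.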

[13] = read-out: Keratin 19 (KRT19), KRT19 (gene 3880); assay: LTEA_HepaRG_KRT19: Life Technologies and Expression Analysis (LTEA) Assay for Keratin 19 (KRT19) using HepaRG (AID 2283512)
Method in brief: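 KRT19 transcript levels, measured by Fluidigm qRT-PCR against three housekeeping genes, are fitted for gain or loss of signal relative to DMSO. Human HepaRG cells receive test chemicals (top 100 uM, half-log steps, 0.5% DMSO) for 48 hours.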

[14] = read-out: JUN Transcription Factor, JUN (gene 3725); assay: LTEA_HepaRG_JUN: Life Technologies and Expression Analysis (LTEA) Assay for JUN Transcription Factor using HepaRG (AID 2283513)
Method in brief: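 HepaRG, 48 h exposure, 8-pt half-log series top 100 uM, 0.5% DMSO, duplicate. JUN mRNA by qRT-PCR (Fluidigm), housekeeping-normalized (ACTB/GAPDH/POLR2A); bidirectional curve fit vs DMSO baseline.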

[15] = read-out: Lipase C (LIPC), LIPC (gene 3990); assay: LTEA_HepaRG_LIPC: Life Technologies and Expression Analysis (LTEA) Assay for Lipase C (LIPC) using HepaRG (AID 2283514)
Method in brief: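 In this multiplexed gene-expression screen, human HepaRG cultures received test chemicals for 48 h across eight concentrations with 100 uM highest, in duplicate. Values reflect LIPC mRNA induction or suppression versus DMSO vehicle, from normalized qRT-PCR.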

[16] = read-out: Lipoprotein lipase (LPL), LPL (gene 4023); assay: LTEA_HepaRG_LPL: Life Technologies and Expression Analysis (LTEA) Assay for Lipoprotein lipase (LPL) using HepaRG (AID 2283515)
Method in brief: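 Concentration-response testing used half-log steps from 100 uM in 0.5% DMSO on human HepaRG cells, 48 h, duplicate wells. Phenobarbital 1 mM served as induction control; LPL mRNA was normalized to ACTB, GAPDH, POLR2A.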

[17] = read-out: MicroRNA 122 (MIR122), gene 406906; assay: LTEA_HepaRG_MIR122: Life Technologies and Expression Analysis (LTEA) Assay for MicroRNA 122 (MIR122) using HepaRG (AID 2283516); note: the transcript read is the microRNA miR-122
Method in brief: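 qRT-PCR read-out (TaqMan, Fluidigm array), normalized to three housekeeping genes; HepaRG cells dosed 48 h at 8 concentrations up to 100 uM in 0.5% DMSO, duplicate; gain or loss fitted against DMSO baseline.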

[18] = read-out: matrix metalloproteinase-10 (MMP10), MMP10 (gene 4319); assay: LTEA_HepaRG_MMP10: Life Technologies and Expression Analysis (LTEA) Assay for matrix metalloproteinase-10 (MMP10) using HepaRG (AID 2283517)
Method in brief: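 In differentiated HepaRG cultures kept in 0.5% DMSO, test chemicals act for 48 h over an eight-point range with a top dose of 100 uM. Expression is then quantified by TaqMan RT-PCR against ACTB, GAPDH and POLR2A.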

[19] = read-out: Insulin-like growth factor-binding protein 1 (IGFBP1), IGFBP1 (gene 3484); assay: LTEA_HepaRG_IGFBP1: Life Technologies and Expression Analysis (LTEA) Assay for Insulin-like growth factor-binding protein 1 (IGFBP1) using HepaRG (AID 2283508)
Method in brief: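 Thawed HepaRG cells are plated for 48 h, switched to serum-free induction medium, then dosed in duplicate for another 48 h (100 uM top, half-log steps). Lysates in RLT go to qRT-PCR, and gain or loss of signal is fitted relative to vehicle.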

Hypoxia-inducible factor 1-alpha (Homo sapiens), sequence (Q16665 whole entry, looked up): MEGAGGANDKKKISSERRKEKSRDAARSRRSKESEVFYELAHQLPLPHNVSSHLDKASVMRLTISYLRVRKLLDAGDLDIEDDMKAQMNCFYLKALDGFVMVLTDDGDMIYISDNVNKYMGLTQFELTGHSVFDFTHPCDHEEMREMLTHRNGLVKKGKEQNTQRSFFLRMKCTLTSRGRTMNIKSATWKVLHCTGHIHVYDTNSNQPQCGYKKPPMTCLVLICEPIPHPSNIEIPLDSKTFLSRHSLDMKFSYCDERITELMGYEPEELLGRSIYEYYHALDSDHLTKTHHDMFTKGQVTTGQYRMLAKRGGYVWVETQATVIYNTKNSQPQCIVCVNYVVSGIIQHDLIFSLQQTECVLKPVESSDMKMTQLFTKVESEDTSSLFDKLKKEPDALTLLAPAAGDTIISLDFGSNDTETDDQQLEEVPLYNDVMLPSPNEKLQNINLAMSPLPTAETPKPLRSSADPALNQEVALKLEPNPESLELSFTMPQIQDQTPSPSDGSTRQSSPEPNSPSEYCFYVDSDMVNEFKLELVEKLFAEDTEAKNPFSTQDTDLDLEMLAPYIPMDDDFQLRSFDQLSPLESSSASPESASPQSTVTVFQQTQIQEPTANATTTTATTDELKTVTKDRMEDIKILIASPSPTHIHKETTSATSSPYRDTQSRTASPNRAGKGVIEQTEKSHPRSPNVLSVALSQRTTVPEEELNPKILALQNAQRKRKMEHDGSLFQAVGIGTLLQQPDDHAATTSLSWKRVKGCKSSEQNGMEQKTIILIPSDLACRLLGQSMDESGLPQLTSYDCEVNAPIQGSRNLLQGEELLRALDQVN

Q: What does the source list for `Cc1c(F)c(F)c(COC(=O)C2C(/C=C(\Cl)C(F)(F)F)C2(C)C)c(F)c1F` (centres undefined)?
A: outcome [1]: inactive; outcome [2]: inactive; outcome [3]: inactive; outcome [4]: inactive; outcome [5]: inactive; outcome [6]: inactive; outcome [7]: inactive; outcome (HGF (gene 3082)): inactive; AC50 [8]: 69.4 µM (active); outcome [9]: inactive; outcome [10]: inactive; outcome [11]: inactive; outcome [12]: inactive; outcome [13]: inactive; outcome [14]: inactive; outcome [15]: inactive; outcome [16]: inactive; outcome [17]: inactive; outcome [18]: inactive

Q: Which AC50 [1] does the source give for `CCCN(CCC)c1c([N+](=O)[O-])cc(S(N)(=O)=O)cc1[N+](=O)[O-]` here?
A: 70.9 µM (active) and 83.9 µM (active)

Q: What about the outcome [1] of the same molecule?
A: inactive

Q: What about the outcome [2] of the same molecule?
A: inactive

Q: And the AC50 [3]?
A: 92 µM (active)

Q: What about the outcome [3] of the same molecule?
A: inactive

Q: And the outcome [4]?
A: inactive

Q: And the AC50 [5]?
A: 70.7 µM (active) and 75.6 µM (active) and 50 µM (active)

Q: What about the AC50 [6] of the same molecule?
A: 94.2 µM (active) and 84.5 µM (active)

Q: What about the outcome [6] of the same molecule?
A: inactive

Q: And the AC50 [7]?
A: 54.1 µM (active) and 73.4 µM (active)

Q: And the outcome [7]?
A: inactive

Q: And the outcome (HGF (gene 3082))?
A: inactive

Q: And the AC50 [8]?
A: 93.4 µM (active)

Q: What about the outcome [8] of the same molecule?
A: inactive

Q: And the AC50 [9]?
A: 94.8 µM (active) and 85.4 µM (active)

Q: What about the outcome [9] of the same molecule?
A: inactive

Q: And the AC50 [19]?
A: 92.9 µM (active) and 36.6 µM (active) and 78.9 µM (active)

Q: What about the AC50 [10] of the same molecule?
A: 93.1 µM (active) and 85.4 µM (active) and 91 µM (active)

Q: What about the AC50 [11] of the same molecule?
A: 68.4 µM (active) and 70 µM (active)

Q: What about the outcome [11] of the same molecule?
A: inactive

Q: What about the AC50 [12] of the same molecule?
A: 93.5 µM (active)

Q: What about the outcome [12] of the same molecule?
A: inactive

Q: And the AC50 [13]?
A: 93.8 µM (active) and 72.5 µM (active)

Q: And the outcome [13]?
A: inactive

Q: And the AC50 [14]?
A: 94.2 µM (active) and 79.3 µM (active) and 74.8 µM (active)

Q: What about the outcome [15] of the same molecule?
A: inactive

Q: What about the AC50 [16] of the same molecule?
A: 50 µM (active)

Q: What about the outcome [16] of the same molecule?
A: inactive

Q: And the AC50 [18]?
A: 74.1 µM (active)

Q: What about the outcome [18] of the same molecule?
A: inactive
